The source of these data is the antibiotic and cytotoxicity screens of Wong et al. (2023).

Hit rate of the full screen: of about 39,000 compounds, about 3,300 (8.5%) were called active. Many of the other results were omitted from the sample, so actives are more common in it than they were.

For this experiment, the system named is HepG2. Put plainly: cytotoxicity call (relative viability < 0.9). The following applies: 10 µM.
In the case of `C[C@@H]1CN([C@@H](C)CO)C(=O)c2cc(NC(=O)Cc3ccccc3)ccc2O[C@@H](C)CCCCO[C@H]1CN(C)Cc1ccc(C(F)(F)F)cc1`, the cytotoxicity call is “inactive”.

Turning to `C[C@H]1CN([C@@H](C)CO)C(=O)c2c(c3ccccc3n2C)-c2ccccc2CO[C@H]1CN(C)S(=O)(=O)c1ccc(Cl)cc1`, the cytotoxicity call was “active”.

`COc1ccc(CN(C)C[C@@H]2OCCCC[C@@H](C)Oc3ccc(NC(=O)C4CCCCC4)cc3C(=O)N([C@H](C)CO)C[C@@H]2C)cc1`: the cytotoxicity call is “inactive”.

Consider `CN(C)CCCCNC(=O)[C@@H]1C[C@@H]2C(=O)N[C@@H](CCCCN)C(=O)N2[C@@H]1c1ccc(O)cc1`, for which the cytotoxicity call is “inactive”.

On to `CCNC(=O)C[C@H]1CC[C@@H](NC(=O)C2CC2)[C@@H](CO)O1`, for which the cytotoxicity call was “inactive”.

Consider `CCCCOc1ccc(CC(=O)NO)cc1`, for which the cytotoxicity call was “active”.

`C[C@H]1CCCCO[C@H](CN(C)Cc2ccc(C(=O)O)cc2)[C@@H](C)CN([C@@H](C)CO)C(=O)c2cc(NC(=O)Cc3ccccc3)ccc2O1`: the cytotoxicity call is “inactive”.

As for `O=C1CN(S(=O)(=O)Cc2ccccc2)C[C@H]2[C@@H](c3ccc(C#Cc4ccc(F)cc4)cc3)[C@@H](CO)N12`, the cytotoxicity call was “inactive”.

Turning to `COCCOC(=O)N1C(=O)[C@@]2(c3cc(C#CC4(O)CCCCCC4)ccc31)[C@H](C(=O)N1CCN(c3ncccn3)CC1)[C@H]1C(=O)O[C@H](c3ccccc3)[C@H](c3ccccc3)N1[C@@H]2c1ccc(OCCO)cc1`, the cytotoxicity call was “inactive”.

`COc1ccc(S(=O)(=O)N(C)C[C@H]2OCCCC[C@H](C)Oc3ccc(NC(=O)Nc4ccccc4)cc3C(=O)N([C@H](C)CO)C[C@@H]2C)cc1`: the cytotoxicity call is “inactive”.

As for `C=CCN1C(=O)[C@@]2(O[C@@H](CCn3cc([C@H](O)c4ccccc4)nn3)[C@H]([Si](C)(C)c3ccc(OC)cc3)[C@H]2C)c2cc(N3C(=O)c4cccc5cccc3c45)ccc21`, the cytotoxicity call is “inactive”.

With `C[C@@H]1CN([C@H](C)CO)C(=O)c2cccc(NC(=O)c3cnccn3)c2O[C@@H]1CN(C)Cc1ccccc1`, the cytotoxicity call is “inactive”.

With `C[C@H](CO)N1C[C@H](C)[C@@H](CN(C)C(=O)Nc2cccc3ccccc23)OCCCC[C@H](C)Oc2ccc(NS(=O)(=O)c3ccc(F)cc3)cc2C1=O`, the cytotoxicity call was “inactive”.

As for `COc1ccc(NC(=O)N(C)C[C@H]2OCCCC[C@@H](C)Oc3ccc(NC(=O)Cc4ccccc4)cc3C(=O)N([C@@H](C)CO)C[C@H]2C)cc1`, the cytotoxicity call is “inactive”.

`C[C@H]1CN([C@@H](C)CO)C(=O)c2cc(C#CCN(C)C)cnc2O[C@H]1CN(C)C(=O)c1cnccn1`: the cytotoxicity call was “inactive”.

As to `CN(C)C(=O)c1ccc(-c2cccc(-c3nc(C(=O)NC4CCC4)cc4c3[C@@H](CCO)N([S@](=O)C(C)(C)C)C4)c2)cc1`, the cytotoxicity call was “inactive”.

As for `C[C@H](CO)N1C[C@H](C)[C@@H](CN(C)Cc2ccc(Oc3ccccc3)cc2)Oc2ccc(NC(=O)Nc3cccc4ccccc34)cc2C1=O`, the cytotoxicity call was “inactive”.

`C[C@H]1CCCCO[C@H](CN(C)C(=O)Nc2cccc3ccccc23)[C@@H](C)CN([C@@H](C)CO)C(=O)c2cc(NS(=O)(=O)c3cccs3)ccc2O1`: the cytotoxicity call is “active”.

In the case of `C[C@H]1CN([C@@H](C)CO)C(=O)c2ccccc2-c2ccccc2CO[C@@H]1CN(C)C(=O)Nc1ccc(-c2ccccc2)cc1`, the cytotoxicity call is “inactive”.

As for `NNC(=S)NCc1cccs1`, the cytotoxicity call is “inactive”.

Turning to `C[C@@H]1CCCCO[C@@H](CN(C)S(=O)(=O)c2ccc(Cl)cc2)[C@H](C)CN([C@H](C)CO)C(=O)c2cc(NS(=O)(=O)c3cccs3)ccc2O1`, the cytotoxicity call was “active”.

On to `COc1ccccc1C(=O)Nc1ccc2c(c1)C(=O)N(C)[C@H]1CC[C@H](CC(=O)NCc3ccc(Cl)c(Cl)c3)O[C@@H]1CO2`, for which the cytotoxicity call was “active”.

In the case of `CO[C@@H]1CN(C)C(=O)c2cc(NC(=O)NC3CCCCC3)ccc2OC[C@@H](C)N(CCc2ccccc2)C[C@H]1C`, the cytotoxicity call was “active”.

For the compound `CCCCCc1ccccn1`, the cytotoxicity call is “inactive”.

As to `O=c1nc(C(F)(F)F)[nH]c2nc[nH]c12`, the cytotoxicity call was “inactive”.

Turning to `C[C@H]1CN([C@@H](C)CO)C(=O)c2cccc(NC(=O)NC3CCCCC3)c2O[C@H]1CN(C)S(=O)(=O)c1cn(C)cn1`, the cytotoxicity call is “inactive”.

As to `C[C@H](CO)N1C[C@H](C)[C@H](CN(C)C(=O)CN(C)C)Oc2cc(C#CCN(C)C)ccc2S1(=O)=O`, the cytotoxicity call is “inactive”.

For `O=C(Nc1ccccc1)Nc1ccccc1`, the cytotoxicity call is “inactive”.

For `C[C@@H]1CCCCO[C@H](CN(C)S(=O)(=O)c2ccc(Cl)cc2)[C@H](C)CN([C@@H](C)CO)C(=O)c2cc(NS(=O)(=O)c3cccs3)ccc2O1`, the cytotoxicity call is “inactive”.

With `COc1ccc(NC(=O)Nc2ccc3c(c2)C(=O)N([C@@H](C)CO)C[C@@H](C)[C@H](CN(C)Cc2ccc(Cl)c(Cl)c2)OCCCC[C@H](C)O3)cc1`, the cytotoxicity call is “inactive”.

For the compound `C[C@@H]1CCCCO[C@@H](CN(C)C(=O)NC2CCCCC2)[C@@H](C)CN([C@H](C)CO)C(=O)c2cc(NC(=O)Nc3ccc(F)cc3)ccc2O1`, the cytotoxicity call was “inactive”.

On to `C[C@@H]1CCCCO[C@H](CN(C)Cc2ccc3c(c2)OCO3)[C@H](C)CN([C@H](C)CO)C(=O)c2cc(NC(=O)Nc3ccccc3)ccc2O1`, for which the cytotoxicity call is “active”.

Turning to `CC1CCC2(C)C(C=O)=CCCC2C1(C)CC1OC(O)C(=O)C12CO2` (configuration not stated), the cytotoxicity call was “active”.

As for `C[C@@H]1CN([C@H](C)CO)S(=O)(=O)c2ccc(C#CCN(C)C)cc2O[C@H]1CN(C)C(=O)c1ccccc1F`, the cytotoxicity call is “inactive”.

For the compound `C[C@H]1CN([C@@H](C)CO)C(=O)c2cc(NC(=O)Cn3cnnn3)ccc2O[C@H]1CN(C)Cc1ccccc1`, the cytotoxicity call is “inactive”.

For the compound `COc1ccc(CN(C)C[C@H]2OCCCC[C@H](C)Oc3ccc(NC(=O)CCC(F)(F)F)cc3C(=O)N([C@H](C)CO)C[C@H]2C)cc1`, the cytotoxicity call is “active”.

Consider `C[C@@H]1CN([C@@H](C)CO)C(=O)c2cc(NC(=O)Nc3cccc4ccccc34)ccc2O[C@@H]1CN(C)Cc1ccc(Oc2ccccc2)cc1`, for which the cytotoxicity call is “active”.

For `Cc1noc(C)c1NC(=O)Nc1ccc2c(c1)C(=O)N([C@@H](C)CO)C[C@H](C)[C@@H](CN(C)Cc1ccccc1)OCCCC[C@@H](C)O2`, the cytotoxicity call was “inactive”.

With `CCC(NC(C)C)C(O)c1ccc(O)c(O)c1.CS(=O)(=O)O` (configuration not stated), the cytotoxicity call was “inactive”.

Take `COc1ccc(NC(=O)Nc2cccc3c2O[C@H](CN(C)Cc2ccc(Oc4ccccc4)cc2)[C@H](C)CN([C@H](C)CO)C3=O)cc1`: the cytotoxicity call is “inactive”.

`C[C@H](CO)N1C[C@H](C)[C@@H](CN(C)Cc2ccc(Cl)c(Cl)c2)Oc2ccc(NC(=O)Nc3ccc(F)cc3)cc2C1=O`: the cytotoxicity call is “inactive”.

As to `COc1cccc(S(=O)(=O)Nc2ccc3c(c2)[C@@H]2C[C@@H](CC(=O)NCc4cccc(F)c4)O[C@@H](CO)[C@@H]2O3)c1`, the cytotoxicity call was “inactive”.

On to `C[C@H](CO)N1C[C@H](C)[C@H](CN(C)C(=O)Nc2cccc3ccccc23)Oc2ccc(NC(=O)Nc3ccc4c(c3)OCO4)cc2C1=O`, for which the cytotoxicity call is “inactive”.

With `C[C@H]1CN([C@@H](C)CO)C(=O)c2cccc(NC(=O)Nc3ccc(F)cc3)c2O[C@@H]1CN(C)Cc1ccc(C(=O)Nc2ccccc2N)cc1`, the cytotoxicity call is “inactive”.

For the compound `COc1ccc(S(=O)(=O)Nc2cccc3c2O[C@H](CN(C)S(C)(=O)=O)[C@H](C)CN([C@H](C)CO)C3=O)cc1`, the cytotoxicity call was “inactive”.

In the case of `COc1ccc(CN(C)C[C@H]2OCCCC[C@H](C)Oc3ccc(NC(=O)Nc4ccc(F)cc4)cc3C(=O)N([C@@H](C)CO)C[C@@H]2C)cc1`, the cytotoxicity call is “inactive”.

On to `C[C@@H]1CCCCO[C@H](CN(C)S(C)(=O)=O)[C@H](C)CN([C@@H](C)CO)C(=O)c2cc(N(C)C)ccc2O1`, for which the cytotoxicity call is “inactive”.

As for `COc1ccc(CN(C)C[C@@H]2OCCCC[C@@H](C)Oc3ccc(NC(=O)Nc4ccc(F)cc4)cc3C(=O)N([C@@H](C)CO)C[C@@H]2C)cc1`, the cytotoxicity call was “inactive”.

Take `Cc1ccc(S(=O)(=O)Nc2ccc3c(c2)C(=O)N([C@H](C)CO)C[C@@H](C)[C@H](CN(C)C(=O)Nc2ccccc2)OCCCC[C@H](C)O3)cc1`: the cytotoxicity call was “inactive”.

Turning to `O=C(O)CCC(=O)c1ccc(-c2ccccc2)cc1`, the cytotoxicity call is “inactive”.

Take `C[C@H]1CCCCO[C@@H](CN(C)C(=O)CCC(F)(F)F)[C@@H](C)CN([C@@H](C)CO)C(=O)c2cc(NS(=O)(=O)c3ccccc3)ccc2O1`: the cytotoxicity call was “inactive”.

As to `Cc1noc(C)c1S(=O)(=O)Nc1ccc2c(c1)C(=O)N([C@@H](C)CO)C[C@H](C)[C@H](CN(C)Cc1ccc(C(F)(F)F)cc1)OCCCC[C@@H](C)O2`, the cytotoxicity call was “active”.

For `C[C@H]1CCCCO[C@@H](CN(C)C(=O)Nc2ccc(F)cc2)[C@@H](C)CN([C@@H](C)CO)C(=O)c2cc(NC(=O)Nc3ccccc3)ccc2O1`, the cytotoxicity call was “inactive”.

Regarding `C[C@H](CO)N1C[C@H](C)[C@@H](CN(C)C(=O)Nc2cccc3ccccc23)Oc2ccc(NS(=O)(=O)c3ccc(F)cc3)cc2C1=O`, the cytotoxicity call was “inactive”.

Take `COc1ccccc1S(=O)(=O)N(C)C[C@@H]1Oc2c(NC(=O)Nc3cccc4ccccc34)cccc2C(=O)N([C@@H](C)CO)C[C@H]1C`: the cytotoxicity call was “inactive”.

In the case of `C[C@@H]1CN([C@H](C)CO)C(=O)c2cc(NC(=O)C3CC3)ccc2O[C@@H]1CN(C)Cc1ccc2c(c1)OCO2`, the cytotoxicity call is “inactive”.

For the compound `C[C@@H]1CN([C@H](C)CO)C(=O)c2cc(NS(=O)(=O)c3ccccc3)ccc2O[C@@H](C)CCCCO[C@H]1CN(C)C(=O)C1CCCCC1`, the cytotoxicity call is “inactive”.

Take `C[C@@H]1CN([C@H](C)CO)C(=O)c2cc(NC(=O)c3ccccc3)ccc2O[C@@H](C)CCCCO[C@H]1CN(C)S(=O)(=O)c1ccc(Cl)cc1`: the cytotoxicity call is “active”.

For `COc1ccc(CN(C)C[C@H]2OCCCC[C@@H](C)Oc3ccc(NS(=O)(=O)c4c(C)noc4C)cc3C(=O)N([C@H](C)CO)C[C@H]2C)cc1`, the cytotoxicity call is “inactive”.

With `COc1ccc(-c2cnc3c(c2)C(=O)N([C@H](C)CO)C[C@@H](C)[C@H](CN(C)C(=O)C2CCOCC2)O3)cc1`, the cytotoxicity call is “inactive”.

On to `Cc1ccc(S(=O)(=O)Nc2ccc3c(c2)C(=O)N([C@@H](C)CO)C[C@H](C)[C@@H](CN(C)S(=O)(=O)c2ccc(Cl)cc2)OCCCC[C@H](C)O3)cc1`, for which the cytotoxicity call is “active”.

For `CC(C)=CCCC(C)=CCCC(C)=CCCC(C)=CCCC(C)=CCCC(C)=CCCC(C)=CCCC(C)=CCCC(C)=CCO`, the cytotoxicity call was “inactive”.
